Sampled rows, rich in hits. Any-hit rate of the full collection: about 27%.
CYP2C9 inhib = human CYP2C9 inhibition; P11712; CYP2C9 Supersomes, luciferin-H conversion, luminescence; inhibition, % at 5 µM; 96,000 compounds, 20% hits; AID 777;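 active = blocking of liver enzyme CYP2C9 beyond about 50% at 5 µM, limit read from the data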
CYP2C9 act = activators of human CYP2C9; recombinant CYP2C9, luciferin-H conversion, luminescence; active compounds read high; factor 1 = untreated enzyme, 0 = blocked; 96,000 compounds, 1.4% hits; activation factor at 5 µM;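 active = activation factor of 2 or more for CYP2C9 at a 5 µM dose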
CYP2C19 activ = activators of human cytochrome P450 2C19. recombinant CYP2C19, luciferin-H EGE luminescence; active compounds read high; 0 = fully inhibited enzyme, 1 = untreated enzyme. activation factor at 5 µM. 96,000 tested, under 10 active. P33261;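 active = activation factor of at least 2 at 5 µM in the primary screen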
Cav3 T inh = blocks human Cav3.2 T-type calcium channel; O95180; Cav3.2-expressing cells, Fluo-4 calcium fluorescence FDSS; active compounds read low; B-score at 10 µM; 100,000 compounds, 4% hits; AID 449739;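 active = single-dose well whose peak fluorescence ratio is a statistical outlier from its plate by either plate-standardised score or position-corrected B-score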
CYP2C19 inhib = inhibitors of human CYP2C19; CYP2C19 Supersomes, luciferin-H EGE luminescence, 30 min; inhibition, % at 5 µM; 96,000 compounds, 21% hits; AID 778;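 active = CYP2C19 inhibition above a set limit at 5 µM in the primary screen, cut at about 50% in these data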
Each line names hits and unclear results; the compound was inactive in the other large screens.

NC(=O)CSc1nc2ccccc2n1Cc1ccccc1F	CYP2C19 inhib 57
COc1cc2c(cc1OC)-c1cc(N3CCCc4ccccc43)nc(=O)n1CC2	CYP2C9 inhib 69.3, CYP2C19 inhib 59.9
O=C(COC(=O)C1CCCN1C(=O)c1cccs1)Nc1ccc2c(c1)OCO2 (stereo not drawn)	none
COc1ccc(C2c3c(oc4c(C)cc(C)cc4c3=O)C(=O)N2Cc2cccnc2)cc1OC (stereo not drawn)	none (no result: Cav3 T inh)
Cc1nc2ccccc2c2c1C(=O)N(C1CCCCCCC1)C2=O	none
CCCCCCn1c(SCC(C)C)nc2c1c(=O)[nH]c(=O)n2C	CYP2C9 inhib 57
CCN1CCN(c2oc(COc3ccc(-c4ccccc4)cc3)nc2C#N)CC1	CYP2C9 inhib 81, CYP2C19 inhib 93
COc1ccc(NC(=S)NC(NC(=O)c2ccccc2Cl)C(Cl)(Cl)Cl)c([N+](=O)[O-])c1 (stereo not drawn)	CYP2C9 inhib 74
Cc1ccc(Cn2cccc(NC(=O)NCc3ccccc3)c2=O)cc1	none
O=C(CSc1nc2ccccc2c(=O)n1Cc1ccco1)N1CCCCCC1	CYP2C9 inhib 95, CYP2C19 inhib 58
Cc1ccccc1CS(=O)(=O)c1nnc([C@H](Cc2ccccc2)NC(=O)OC(C)(C)C)o1	CYP2C9 inhib 66
COC(=O)C1C(=O)C2=C(CC1C)NC(C)=C(C(=O)OC(C)C)C2c1ccc(OC)c(O)c1 (stereo not drawn)	none
Cc1nc2ccccc2n1C(=O)c1cc(-c2ccc(Br)cc2)nc2ccccc12	CYP2C9 inhib 79 (no result: Cav3 T inh)
CC(C)(C)n1nnnc1CN(Cc1cccnc1)Cc1ccccc1Cl	CYP2C19 inhib 88.1
O=C(N1CCCCCC1)n1c(Cc2ccccc2)nc2ccccc21	none (no result: CYP2C9 inhib, CYP2C9 act, CYP2C19 activ, CYP2C19 inhib)
CN(C)c1ccc(-c2nnn(CC(=O)Nc3ccccc3N3CCOCC3)n2)cc1	CYP2C9 inhib 89.6 (no result: Cav3 T inh)
Cn1c(=O)cc(SCC(=O)Nc2cccnc2)c2ccccc21	CYP2C9 act 2
COc1ccc(S(=O)(=O)CCC(=O)O)cc1	none
O=S(=O)(NCc1ccncc1)c1ccc(S(=O)(=O)NCC2CCCO2)cc1 (stereo not drawn)	CYP2C9 inhib 88.8, CYP2C19 inhib 56.5
CCOC(=O)c1c(N)sc(C(=O)N2CCCC(C(N)=O)C2)c1C (stereo not drawn)	none (no result: CYP2C9 inhib, CYP2C9 act, CYP2C19 activ, CYP2C19 inhib)
CCCn1c(=S)[nH]c2cc(C(=O)NCC3CCCO3)ccc2c1=O (stereo not drawn)	none (no result: CYP2C9 inhib, CYP2C9 act, CYP2C19 activ, CYP2C19 inhib)
Cc1ccc(CS(=O)(=O)CCC(=O)NCCCOC(C)C)cc1	none (no result: Cav3 T inh)
CCCc1nc2ccccc2c(C(=O)OCC(=O)NCc2ccco2)c1CC	CYP2C9 inhib 70
CCn1c(COc2ccccc2C)nnc1SCC(=O)NC1CCCC1	none
O=C(CSCc1ccccc1)NNC(=S)Nc1cccc(Cl)c1Cl	CYP2C9 inhib 87
CC(C)(C)c1cccc(Oc2nn[nH]n2)c1	CYP2C19 inhib 72
CCn1c(SCC(=O)N/N=C/C(C)=C/c2ccco2)nnc1-c1ccccc1	CYP2C19 inhib 84.8
COc1cc(OC)cc(C(C)=O)c1	none
COc1ccc2[nH]c(-c3ccc(C)cc3)cc(=O)c2c1	none (no result: CYP2C9 inhib, CYP2C9 act, CYP2C19 activ, CYP2C19 inhib)
COC(=O)c1cccc(OCC(O)Cn2ccnc2)c1 (stereo not drawn)	CYP2C9 inhib 87.8, CYP2C19 inhib 100.4 (no result: Cav3 T inh)
COc1ccc(CSc2nnc(SCc3ccc([N+](=O)[O-])cc3)s2)cc1	none
CCN1CCN(S(=O)(=O)c2cc(OCC(=O)NC3CCCCC3)c(C)cc2Cl)CC1	CYP2C9 inhib 56
O=C(CSc1nccn1-c1cccc(Cl)c1)NC1CCCC1	CYP2C9 inhib 67, CYP2C19 inhib 84
CCSCc1nnc(SCC(=O)c2ccc(OC)cc2)n1C	CYP2C19 inhib 90
O=C(CN1CCN(CC(=O)Nc2ccccc2Cl)CC1)Nc1ccc2c(c1)OCCO2	CYP2C9 inhib 51.1, CYP2C19 inhib 91.2
NC1=NC(c2cn(-c3ccccc3)nc2-c2cccs2)n2c(nc3ccccc32)N1 (stereo not drawn)	none (no result: Cav3 T inh)
Cc1csc(NC(=O)CSc2nc(C(C)C)nc3c2c(=O)n(C)c(=O)n3C)n1	none (no result: CYP2C9 inhib, CYP2C9 act, CYP2C19 activ, CYP2C19 inhib)
CCOC(=O)C1=NN(C(=O)c2ccc(C)cc2)C(O)(c2ccc(Cl)cc2)C1 (stereo not drawn)	Cav3 T inh -6.3, CYP2C19 inhib 56
CCOC(=O)c1c(C)[nH]c(C(=O)CSc2nc3ccccc3o2)c1C	none
COC(=O)C1=CN(C)C=C(C(=O)OC)C1c1ccc(O)c(OC)c1	none
COc1ccc(C(=O)Nc2cc(OC)ccc2OC)cc1	CYP2C19 inhib 71
CCC(c1nnnn1C(C)(C)C)N(Cc1ccco1)Cc1cc2cccc(C)c2[nH]c1=O (stereo not drawn)	none
c1ccc(C2=Nc3ccccc3SC2c2nc3ccccc3[nH]2)cc1 (stereo not drawn)	none
COc1ccc(C)cc1N(C(=O)CNC(=O)c1ccco1)C(C(=O)NC1CCCC1)c1cccnc1 (stereo not drawn)	none
CCn1c(Cc2ccc(OC)cc2)nnc1SCC(=O)Nc1nc2ccccc2s1	none
Fc1ccc(-c2nnc(SCc3ncc(-c4ccccc4)o3)n2CC2CCCO2)cc1 (stereo not drawn)	none
COc1ccc2nc(SCC(=O)NC(C)(C)C)[nH]c2c1	CYP2C9 inhib 66, CYP2C19 inhib 85
C=CCNC(=O)c1ccccc1S(=O)c1ccccc1C#N (stereo not drawn)	none
O=c1[nH]c2ccccc2n2c(-c3ccncc3)nnc12	none
COc1cccc(NC(=O)c2cn(C)c(=O)c3cc(OC)c(OC)cc23)c1	none
CCSc1nc2ccccc2n1CCOc1ccccc1	Cav3 T inh -3.8 (no result: CYP2C9 inhib, CYP2C9 act, CYP2C19 activ, CYP2C19 inhib)
O=C(CNS(=O)(=O)c1ccc(Br)s1)Nc1ccc2c(c1)OCCO2	CYP2C9 inhib 75
CO/N=C/NC(=O)NOCc1ncc(C(F)(F)F)cc1Cl	none
COc1cccc(-n2c(C)c(C(C)=O)c(C(C)=O)c2C)c1	CYP2C9 inhib 78.4, CYP2C19 inhib 77.0
CCOC(=O)c1c(NC(=O)c2cccs2)sc(C(=O)N(C)C)c1C	CYP2C9 inhib 77, CYP2C19 inhib 58
O=C(Cc1ccc(S(=O)(=O)N2CCOCC2)s1)Nc1nc2c(s1)CCCC2	none
COCCN1Cc2cccc(C(=O)NCc3ccccc3OC)c2C1=O	none
O=C(CN(Cc1ccccc1)C(=O)c1ccco1)NCc1ccc(F)cc1	CYP2C19 inhib 84
Cc1ccc2oc(=O)c3cc(C(=O)NCc4ccco4)sc3c2c1	CYP2C9 act 2.1
COC(=O)c1cn(Nc2ncc(C(F)(F)F)cc2Cl)c(=O)c2ccccc12	CYP2C19 inhib 52
CC(C)N(C(=O)CSc1nc2ccccc2n1Cc1ccccc1F)C(C)C	Cav3 T inh -9 (no result: CYP2C9 inhib, CYP2C9 act, CYP2C19 activ, CYP2C19 inhib)
CCC(CC)C(=O)Nc1nc(-c2ccc3c(c2)CCN3C(=O)C2CC2)c(C)s1	CYP2C9 inhib 80.8
Cc1ccc(NC(=O)Cc2nnc(SCC(=O)c3ccc(Br)cc3)n2C)cc1Cl	none (no result: Cav3 T inh)
CCCCn1nnnc1NCc1ccc(C)s1	none (no result: CYP2C9 inhib, CYP2C9 act, CYP2C19 activ, CYP2C19 inhib)
CCOC(=O)C(C)n1nc(C)c2sc3ccccc3c2c1=O (stereo not drawn)	none (no result: CYP2C9 inhib, CYP2C9 act, CYP2C19 activ, CYP2C19 inhib)
Cc1nn(-c2cc(N3CCCCCC3)ccc2[N+](=O)[O-])c(=O)c2ccccc12	none
CCOc1cc(C2C(C#N)=C(N)OC(C)=C2C(C)=O)c(Br)c(Br)c1OC(C)C (stereo not drawn)	Cav3 T inh -5.3 (no result: CYP2C9 inhib, CYP2C9 act, CYP2C19 activ, CYP2C19 inhib)
COCC(C)n1c(C)cc(C(=O)CSc2nc3ccccc3c(=O)[nH]2)c1C (stereo not drawn)	none
